Laboratory results taken from PMC4336329 (PLoS ONE, 2015).
Hit rate of the full screen: of about 310,000 compounds, about 14,000 (4.5%) showed an effect of 50% or more. Effects have a minus sign here. Shown is part of a subset that was picked to be rich in strong results.
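Further: peak tail current of the secondary pulse compared with the same well before compound.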

Each molecule was assayed against human ether-à-go-go-related gene (hERG) potassium channel (human, UniProt Q12809) (assay: primary screen, population patch clamp on CHO cells stably expressing hERG; higher = less effect of the substance).
Chain of human ether-à-go-go-related gene (hERG) potassium channel (Q12809 whole entry, looked up): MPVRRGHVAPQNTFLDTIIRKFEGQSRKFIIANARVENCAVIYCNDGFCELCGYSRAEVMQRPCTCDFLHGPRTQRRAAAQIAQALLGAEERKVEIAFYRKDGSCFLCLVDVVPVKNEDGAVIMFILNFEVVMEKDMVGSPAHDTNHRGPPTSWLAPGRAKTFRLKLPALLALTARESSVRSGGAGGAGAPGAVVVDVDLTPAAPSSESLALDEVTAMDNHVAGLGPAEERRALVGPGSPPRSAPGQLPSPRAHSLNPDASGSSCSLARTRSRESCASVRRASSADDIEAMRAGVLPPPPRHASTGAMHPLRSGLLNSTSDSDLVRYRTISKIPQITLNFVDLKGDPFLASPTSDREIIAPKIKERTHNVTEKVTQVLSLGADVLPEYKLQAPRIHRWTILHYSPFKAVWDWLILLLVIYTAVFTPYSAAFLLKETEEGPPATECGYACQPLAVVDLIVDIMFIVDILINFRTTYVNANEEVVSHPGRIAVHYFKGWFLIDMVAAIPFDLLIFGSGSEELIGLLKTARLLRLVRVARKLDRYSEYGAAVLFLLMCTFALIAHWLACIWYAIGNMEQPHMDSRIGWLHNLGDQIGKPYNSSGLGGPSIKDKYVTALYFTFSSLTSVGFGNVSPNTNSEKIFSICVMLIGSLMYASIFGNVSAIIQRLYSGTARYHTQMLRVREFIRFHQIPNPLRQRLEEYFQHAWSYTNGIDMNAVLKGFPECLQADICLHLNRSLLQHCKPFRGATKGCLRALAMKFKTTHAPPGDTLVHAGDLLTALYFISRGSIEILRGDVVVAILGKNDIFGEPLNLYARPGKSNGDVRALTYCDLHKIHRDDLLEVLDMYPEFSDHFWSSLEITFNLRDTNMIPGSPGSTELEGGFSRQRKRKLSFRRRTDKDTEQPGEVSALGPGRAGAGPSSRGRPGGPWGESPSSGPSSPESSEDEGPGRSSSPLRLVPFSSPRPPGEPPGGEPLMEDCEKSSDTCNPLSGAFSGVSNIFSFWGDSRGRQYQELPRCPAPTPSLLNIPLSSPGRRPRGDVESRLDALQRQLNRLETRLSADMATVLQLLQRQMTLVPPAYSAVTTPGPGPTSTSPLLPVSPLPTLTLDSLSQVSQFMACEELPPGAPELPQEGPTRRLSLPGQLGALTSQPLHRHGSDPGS
`NS(=O)(=O)c1cc2c(cc1Cl)NCNS2(=O)=O` was tested, and the “hERG current change (%, negative = inhibition) at 10uM” value was -12.3%. For `O=C(CN1CCN(c2ncc(C(F)(F)F)cc2Cl)CC1)NC(=O)NCc1ccccc1`, the “hERG current change (%, negative = inhibition) at 10uM” value was 4.2%. In the case of `CN(Cc1ccccc1)C1CCCN(C(=O)c2ccc(Cl)s2)C1` (centres unmarked), the “hERG current change (%, negative = inhibition) at 10uM” value is reported as -30.4%. In the case of `COc1ccc(OC)c(Nc2c3c(nc4ccccc24)CCC3)c1`, the “hERG current change (%, negative = inhibition) at 10uM” value is reported as -67.8%. `COc1ccc(C)cc1NC(=O)COC(=O)C1CC1` was tested, and the “hERG current change (%, negative = inhibition) at 10uM” value was 6.16%. In the case of `O=C(NCc1ccccc1)c1cccc(NS(=O)(=O)c2cccc3cccnc23)c1`, the “hERG current change (%, negative = inhibition) at 10uM” value is reported as 6.09%. With `OC(CN1CCc2ccccc2C1)c1ccccc1` (centres unmarked) the “hERG current change (%, negative = inhibition) at 10uM” value was -9.09%. `CCC(C)(C)NC(=O)C(c1ccc(OC)cc1)N(C(=O)CCC(=O)Nc1cc(C)on1)c1ccc(OC)cc1OC` (centres unmarked) was tested, and the “hERG current change (%, negative = inhibition) at 10uM” value was -7.89%. For `CN1CC(C(=O)c2ccc(F)cc2)C(c2ccc(F)cc2)C1` (centres unmarked), the “hERG current change (%, negative = inhibition) at 10uM” value was -30.2%. With `Cc1cc(C)n(-c2nc3ccccc3n3c(C)nnc23)n1` the “hERG current change (%, negative = inhibition) at 10uM” value was 6.03%. With `CS(=O)(=O)N(CC(=O)NCCC1=CCCCC1)c1cccc([N+](=O)[O-])c1` the “hERG current change (%, negative = inhibition) at 10uM” value was -32.4%. `O=C(Nc1ccccc1N1CCN(C(=O)c2ccc(Cl)cc2)CC1)c1cc(Br)ccc1Cl` was tested, and the “hERG current change (%, negative = inhibition) at 10uM” value was -67.7%. With `O=Cc1cn(Cc2ccccc2)nc1-c1cccnc1` the “hERG current change (%, negative = inhibition) at 10uM” value was 7.48%. In the case of `COC(=O)c1cc(C(=O)N2CCN(c3cccc(C)c3C)CC2)cc([N+](=O)[O-])c1`, the “hERG current change (%, negative = inhibition) at 10uM” value is reported as -39.6%. With `O=[N+]([O-])c1ccc(CN2CCN(Cc3c[nH]c4ccccc34)CC2)cc1` the “hERG current change (%, negative = inhibition) at 10uM” value was -77.8%. With `COC(=O)C1=NN(C(=O)c2ccc(C)cc2)C(O)(c2ccc(Cl)cc2)C1` (centres unmarked) the “hERG current change (%, negative = inhibition) at 10uM” value was -31.2%. With `COC(=O)c1ccc(C(=O)NC2CCCc3c2cnn3-c2ccc(C)c(C)c2)cc1` (centres unmarked) the “hERG current change (%, negative = inhibition) at 10uM” value was 6.54%. With `CCOC(=O)CNC(=O)CSc1nnc(NC(=O)c2ccc3c(c2)OCO3)s1` the “hERG current change (%, negative = inhibition) at 10uM” value was 3.8%. For `Cc1cc(-n2c(SCC(=O)NCCC3=CCCCC3)nc3n[nH]c(C)c3c2=N)ccc1Cl`, the “hERG current change (%, negative = inhibition) at 10uM” value was 4.5%. For `Cn1c(=O)c2c(nc(SCC(=O)NCc3ccc4c(c3)OCO4)n2Cc2ccc(F)cc2)n(C)c1=O`, the “hERG current change (%, negative = inhibition) at 10uM” value was -63.1%. In the case of `O=C(CN1CCCC1)Nc1ccc(Oc2ccc(NC(=O)CN3CCCC3)cc2)cc1`, the “hERG current change (%, negative = inhibition) at 10uM” value is reported as 17.3%. `Cc1ccc(-n2ncc3c(NCC4CCCO4)ncnc32)c(C)c1` (centres unmarked) was tested, and the “hERG current change (%, negative = inhibition) at 10uM” value was 12.9%. In the case of `C=CCN(C(=O)CCC(=O)O)C1CC(=O)N(c2ccc(OCCC)cc2)C1=O` (centres unmarked), the “hERG current change (%, negative = inhibition) at 10uM” value is reported as 0.711%. For `C#CCOCCOCCOCCNc1nc(N2CCOCC2)nc(N2CCN(C(=O)[C@H](Cc3cc4ccccc4[nH]3)n3cc([C@@H](N)C(C)CC)nn3)CC2)n1.Cl` (some centres unmarked), the “hERG current change (%, negative = inhibition) at 10uM” value was 9.81%. For `COc1cccc(C2CC(c3ccc(NS(C)(=O)=O)cc3)=NN2C(=O)c2ccccc2)c1OC` (centres unmarked), the “hERG current change (%, negative = inhibition) at 10uM” value was -64.4%. `COCCCNc1ccnc2c(Cl)cccc12` was tested, and the “hERG current change (%, negative = inhibition) at 10uM” value was -58.5%. For `CCc1cccc(CC)c1NC(=O)C1SC(=Nc2ccccc2C)C(c2nc3ccccc3s2)=C1N` (centres unmarked), the “hERG current change (%, negative = inhibition) at 10uM” value was 29.1%. In the case of `COc1ccc(NC(=S)N2c3ccccc3CC2C)cc1OC` (centres unmarked), the “hERG current change (%, negative = inhibition) at 10uM” value is reported as -5.96%. For `CCOC(=O)c1c(-c2ccccc2)oc2cc(Br)c(O)cc12`, the “hERG current change (%, negative = inhibition) at 10uM” value was 3.65%. In the case of `Cc1cc(=O)oc(C)c1C(=O)NCc1ccccc1`, the “hERG current change (%, negative = inhibition) at 10uM” value is reported as 11.2%. With `O=C(C1CCN(S(=O)(=O)N2CCOCC2)CC1)N1CCOCC1` the “hERG current change (%, negative = inhibition) at 10uM” value was -6.69%. In the case of `CS(=O)(=O)Nc1ccc(C(=O)Nc2ccc(S(=O)(=O)N3CCCCC3)cc2)cc1`, the “hERG current change (%, negative = inhibition) at 10uM” value is reported as -13.8%. With `Cc1onc(-c2ccccc2)c1C(=O)OCC(=O)NC(C)c1ccc(Cl)cc1` (centres unmarked) the “hERG current change (%, negative = inhibition) at 10uM” value was -7.03%. `CCOC(=O)c1ccc(NC(=S)NC2CCCC2)cc1` was tested, and the “hERG current change (%, negative = inhibition) at 10uM” value was -7.86%. For `CCN1CCn2c3c(c4cc(Cl)ccc42)CCCC31.Cl` (centres unmarked), the “hERG current change (%, negative = inhibition) at 10uM” value was -39.1%. For `Cc1cc(C(=O)Nc2nc3ccc(Cl)cc3s2)nn1C`, the “hERG current change (%, negative = inhibition) at 10uM” value was 5.89%. For `COCCCNc1ncnc2sc3c(c12)CCC(C)C3` (centres unmarked), the “hERG current change (%, negative = inhibition) at 10uM” value was -24.5%. `O=C(NCCCN1CCc2ccccc2C1)Nc1ccc(Br)cc1` was tested, and the “hERG current change (%, negative = inhibition) at 10uM” value was -71.7%. With `COc1ccc(/C=N/n2cnnc2SCc2ccccc2)cc1` the “hERG current change (%, negative = inhibition) at 10uM” value was -2.99%. For `Br.Cn1c(=N)n(CC(=O)c2ccc(Br)cc2)c2ccccc21`, the “hERG current change (%, negative = inhibition) at 10uM” value was -41%. With `O=C(CN1CCN(C(C(=O)Nc2ccc(Cl)cc2C(F)(F)F)c2ccccc2)CC1)NC1CC1` (centres unmarked) the “hERG current change (%, negative = inhibition) at 10uM” value was -70.2%. `CC(C)(C)c1ccc(C(=O)NCCC(=O)Nc2cc(Cl)ccc2N2CCOCC2)cc1` was tested, and the “hERG current change (%, negative = inhibition) at 10uM” value was -2.31%. In the case of `CN1CCN(c2nc3c(c(=O)[nH]c(=O)n3C)n2Cc2cccc3ccccc23)CC1`, the “hERG current change (%, negative = inhibition) at 10uM” value is reported as -27.6%. `O=C(c1ccc(OC2CCN(CCc3ccccc3)CC2)cc1)N1CCCC(O)C1` (centres unmarked) was tested, and the “hERG current change (%, negative = inhibition) at 10uM” value was -2.05%. In the case of `Cc1ccc(S(=O)(=O)C2(C(=O)N3CCCCC3C)CC2)cc1` (centres unmarked), the “hERG current change (%, negative = inhibition) at 10uM” value is reported as 1.58%. In the case of `COC(=O)c1ccc2c(c1)C(C)(C)C(/C=C/c1ccc(O)cc1)=[N+]2C.[I-]`, the “hERG current change (%, negative = inhibition) at 10uM” value is reported as -70.9%. For `O=C(CN1CCN(S(=O)(=O)c2ccccc2)CC1)Nc1ccc(Cl)c([N+](=O)[O-])c1`, the “hERG current change (%, negative = inhibition) at 10uM” value was -65%. In the case of `CC(NS(=O)(=O)c1ccc(NC(=O)N2CCCCC2)cc1)c1ccccc1` (centres unmarked), the “hERG current change (%, negative = inhibition) at 10uM” value is reported as 3.56%. `O=C(c1cc(-c2ccc(O)cc2)on1)N1CCN(c2ccc(F)cc2)CC1` was tested, and the “hERG current change (%, negative = inhibition) at 10uM” value was -23.6%. With `CC(C)Cc1nc(N2CCN(C(=O)c3ccccc3)CC2)c(C#N)c2c1CCC2` the “hERG current change (%, negative = inhibition) at 10uM” value was -24.1%. `CCOC(=O)c1c(C)n(C)c2cc(Br)c(C(=O)OC)cc12` was tested, and the “hERG current change (%, negative = inhibition) at 10uM” value was -11.1%. For `Cc1[nH]c2ccccc2c1/C=N/NC(=O)c1cccc(S(=O)(=O)Nc2cccc(C(F)(F)F)c2)c1`, the “hERG current change (%, negative = inhibition) at 10uM” value was 18.6%. In the case of `CCC[C@@H]1CCCO[C@@](C(=O)NCc2ccccn2)(C(F)(F)F)C1`, the “hERG current change (%, negative = inhibition) at 10uM” value is reported as -1.97%. `C/C(=N/NS(=O)(=O)c1ccc(C)cc1)c1ccc(NC(=O)C(F)(F)F)cc1` was tested, and the “hERG current change (%, negative = inhibition) at 10uM” value was 10.7%. `N=C1/C(=C\c2coc3ccccc3c2=O)C(=O)N=C2SC(c3ccncc3)=NN12` was tested, and the “hERG current change (%, negative = inhibition) at 10uM” value was -59%. With `CC(C)NCCOCCOc1ccc(Cl)cc1Br.O=C(O)C(=O)O` the “hERG current change (%, negative = inhibition) at 10uM” value was -32.2%. `COc1ccccc1CCCNC(=O)C1CCC(=O)N(Cc2ccccc2F)C1` (centres unmarked) was tested, and the “hERG current change (%, negative = inhibition) at 10uM” value was -1.76%. For `CCCCN=C1CC(C)(C)CC(=O)/C1=C(/O)CCCN1C(=O)c2ccccc2C1=O`, the “hERG current change (%, negative = inhibition) at 10uM” value was -61.4%. For `CC(=O)Nc1ccc(CN2CCN(CCC(C)C)C(CCO)C2)cc1` (centres unmarked), the “hERG current change (%, negative = inhibition) at 10uM” value was 19.7%.
